From PubChem BioAssay
Most compounds without a hit are left out; they make up all but 8.1% or so of the library.
KB-3-1 tox: KB-3-1 parental cell cytotoxicity; AID 1347075; KB-3-1 viability, CellTiter-Glo ATP luminescence, 72 h; hit rate 1.4% among 400,000; Potency, µM (doses to about 46.1 µM), most hits filed as cytotoxic; note: nearly all actives have a fitted effect of over 60% in size
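72 h, 37 °C compound treatment of KB-3-1 parental cells; CellTiter-Glo added, 10 min, luminescence read. Data corrected against DMSO-only plates and normalized before curve fitting.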
KB-V1 cytotox: kills drug-selected multidrug resistant KB-V1 cells | KB-V1 MDR cells viability, CellTiter-Glo, 72 h | Potency, µM (titrated, usually from 46.1 µM), most hits filed as cytotoxic | hit rate 3.4% among 400,000; note: nearly all actives have a fitted effect of over 60% in size
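KB-V1 MDR subline cells in DMEM (phenol-red free, 10% FBS) exposed to compounds in qHTS concentration series for 72 h at 37 degrees C. Viability read by CellTiter-Glo luminescence; concentration-effect curves fitted after normalization and correction.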
SW480 rereplic: DNA re-replication induction in SW480 cells | SW480 DNA re-replication, Hoechst DNA content imaging, 48 h | Potency, µM (highest dose often 46.1 µM), most hits filed as activators | hit rate 1.8% among 340,000; note: nearly all actives have a fitted effect of over 55% in size
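Treated cells incubate 48 hr (37 C, 5% CO2), are stained 40 min with Hoechst, and nuclear fluorescence is enumerated; a rise in nuclei with high DNA signal marks re-replication.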
ELG1 repair inh: ELG1-dependent DNA repair inhibition. Potency, µM (top dose mostly 46.1 µM), actives largely listed as inhibitors. hit rate 2.3% among 330,000. HEK293T ELG1-luciferase reporter, luminescence, 16 h; DNA damage induced by 5-fluorouridine; note: nearly all actives have a fitted effect of over 55% in size
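Quantitative HTS, concentration-response format. 2,000 cells/well co-treated with 5-fluorouridine and compound, 16 hr in 5% CO2 at 37 °C; ONE-Glo luminescence read after 30 min.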
MCF10A rereplic: DNA re-replication induction in MCF 10a cells; hit rate 2.9% among 350,000; MCF 10A DNA re-replication, Hoechst nuclear intensity, 48 h; AID 624296; Potency, µM (series often up to 46.1 µM), usual class: activators; note: nearly all actives have a fitted effect of over 50% in size
Large screens that a line does not name were inactive. Calls come from the whole dose curve; as a rule, active = well fitted curve in the direction sought with a large enough effect; inconclusive = small, poorly fitted or top-dose-only effect, or another doubt; inactive = no such curve, though single readings can be large; an effect the other way counts as inactive or inconclusive.

O=[N+]([O-])c1ccc(N2CCN(C(=S)NCc3ccc(Cl)cc3)CC2)cc1	SW480 rereplic inconclusive, ELG1 repair inh 14.6µM
CN(C)c1ccc(C(C(=O)NC2CCCCC2)N(Cc2ccco2)C(=O)c2snc(C(N)=O)c2N)cc1 (stereo not drawn)	KB-3-1 tox inconclusive, KB-V1 cytotox 21µM, ELG1 repair inh inconclusive
CN(Cc1ccccc1)C(=O)c1[nH]cnc1C(=O)Nc1ccc(Cl)cc1	KB-3-1 tox inconclusive, KB-V1 cytotox inconclusive
CCN(CC)S(=O)(=O)c1ccc(OC(C)C)c(NC(=O)c2c3c(nc4ccccc24)CCN(Cc2ccccc2)C3)c1	KB-V1 cytotox inconclusive, SW480 rereplic inconclusive, ELG1 repair inh 5.8µM, MCF10A rereplic inconclusive
CCc1cccc(C)c1NC(=S)NCC1CCN(c2ccc(OC)cc2)C1 (stereo not drawn)	SW480 rereplic inconclusive, ELG1 repair inh inconclusive
COc1ccc(C(=O)N2CCn3c2nc2ccccc23)cc1	ELG1 repair inh inconclusive
COc1ccc(/C=C/C(=O)c2oc3ccc(F)cc3c2C)cc1	ELG1 repair inh inconclusive
CC(NC(=O)CSc1nnc(COc2ccccc2)o1)c1ccccc1 (stereo not drawn)	none
CCc1cccc(NC(=O)C2CCCN(c3ncnc4onc(-c5ccc(F)cc5)c34)C2)c1 (stereo not drawn)	none (no result: SW480 rereplic, ELG1 repair inh, MCF10A rereplic)
Cc1ccc2nc(-c3ccccc3)c(CN3CCOCC3)n2c1	MCF10A rereplic 0.65µM
Cc1[nH]n(-c2ccccc2)c(=O)c1/C=N/NC(=O)c1cccc([N+](=O)[O-])c1	KB-3-1 tox inconclusive, KB-V1 cytotox inconclusive, SW480 rereplic 3.7µM, MCF10A rereplic inconclusive
O=C(CN1C(=O)CSc2ccc(S(=O)(=O)N3CCOCC3)cc21)NCc1ccc(Cl)cc1	none
C#CCNC(=O)C1=C[C@@H](c2cn(C(C)=O)c3ccccc23)C[C@@H](OCc2ccc(CO)cc2)O1	KB-V1 cytotox inconclusive, SW480 rereplic inconclusive, ELG1 repair inh inconclusive
O=C(NCc1nc2ccccc2[nH]1)C1=C[C@@H](c2ccccc2)C[C@@H](OCc2ccc(CO)cc2)O1	none
CCCCNC(=O)C1(C)CCCCN1C(=O)c1ccc(F)c(C)c1 (stereo not drawn)	none (no result: SW480 rereplic, ELG1 repair inh, MCF10A rereplic)
CN(C)/C=C/C(=C\C(=O)C(F)(F)F)Nc1ccc(C(F)(F)F)cc1	none
O=C(C1CCCN(S(=O)(=O)c2cccc3nonc23)C1)N1CCN(c2ccccc2Cl)CC1 (stereo not drawn)	KB-3-1 tox inconclusive, SW480 rereplic inconclusive, ELG1 repair inh 23µM, MCF10A rereplic inconclusive
CCN(CC)c1ccc(/C=N/OCC(=O)N2CCCc3ccccc32)cc1	MCF10A rereplic 16.4µM
COc1ccc(NS(=O)(=O)c2ccc(NC(=O)c3ccc(N(C)S(C)(=O)=O)cc3)cc2)c(OC)c1	KB-3-1 tox 4.6µM
CC1(C(=O)O)CCCN1C(=O)c1cccc(C(F)(F)F)c1 (stereo not drawn)	none (no result: SW480 rereplic, ELG1 repair inh, MCF10A rereplic)
COc1cc(Br)c(CC2c3cc(OC)c(OC)cc3CCN2C)cc1OC (stereo not drawn)	KB-V1 cytotox 21µM (no result: ELG1 repair inh)
C[C@H](NC(=O)c1[nH]cnc1C(=O)Nc1cccc(Cl)c1)c1ccccc1	none
Nc1ccccc1-c1ccc([N+](=O)[O-])cc1	KB-3-1 tox inconclusive, SW480 rereplic inconclusive, MCF10A rereplic 23µM (no result: ELG1 repair inh)
COc1ccc(-c2coc3c(C(=O)NCc4ccccc4)cccc23)c(C)c1	KB-V1 cytotox inconclusive (no result: SW480 rereplic, ELG1 repair inh, MCF10A rereplic)
COc1cc(-c2onc3ccc(Br)cc23)cc(OC)c1OC	KB-3-1 tox 5.2µM, KB-V1 cytotox 2.1µM, SW480 rereplic 18µM, ELG1 repair inh inconclusive, MCF10A rereplic inconclusive
CCCC(C(=O)NC1CCCC1)N(C(=O)c1snc(C(N)=O)c1N)c1ccc(OCC)cc1 (stereo not drawn)	ELG1 repair inh inconclusive, MCF10A rereplic inconclusive
COc1cccc(CN(C)CC(=O)Nc2cccc(S(=O)(=O)N(C)c3ccccc3)c2)c1OC	KB-3-1 tox inconclusive, KB-V1 cytotox 2.6µM, MCF10A rereplic inconclusive (no result: ELG1 repair inh)
Cc1ccccc1Oc1ccc2c(c1)[C@@H]1C[C@H](N(C)C(=S)Nc3ccc(F)cc3)[C@H]([C@H](C)O)C(=O)N1CC2	KB-3-1 tox inconclusive (no result: SW480 rereplic, ELG1 repair inh, MCF10A rereplic)
COc1cc(C(=O)Nc2nc3ccc(S(C)(=O)=O)cc3s2)cc(OC)c1C	SW480 rereplic 18µM, ELG1 repair inh inconclusive
O=c1cc(O)c2c(=O)n(Cc3ccccc3)c3ccccc3c2o1	KB-V1 cytotox 6.5µM, ELG1 repair inh inconclusive, MCF10A rereplic inconclusive
CCN(CC)S(=O)(=O)c1ccc2c(c1)c(=O)c(C(=O)N1CCN(c3cccc(C)c3)C(C)C1)cn2C (stereo not drawn)	none (no result: SW480 rereplic, ELG1 repair inh, MCF10A rereplic)
Cc1cccc(-n2cc(CNCCc3nc(C)cc(C)n3)c(-c3cccc(F)c3)n2)c1	SW480 rereplic 23.1µM, ELG1 repair inh 23.1µM, MCF10A rereplic 4.11µM
Cc1cccc2sc(NC(=O)c3cccc(S(=O)(=O)N4CCc5ccccc54)c3)nc12	MCF10A rereplic inconclusive
Cc1cc(C)cc(NC(=O)C2CCC(CNS(=O)(=O)c3ccc4c(c3)C(C)(C)C(=O)N4C)CC2)c1 (stereo not drawn)	KB-3-1 tox 18µM (no result: SW480 rereplic, ELG1 repair inh, MCF10A rereplic)
CC(Cc1cccs1)NC(=S)Nc1ccc(Cl)cc1 (stereo not drawn)	MCF10A rereplic 20.6µM
COc1cccc(-c2csc(N3CCN(C(=S)Nc4ccccc4Cl)CC3)n2)c1	none
Cc1ccc(C(=O)c2ccccc2C(=O)OCC(=O)Nc2cccc([N+](=O)[O-])c2)cc1	KB-V1 cytotox 23µM, ELG1 repair inh inconclusive
COc1c(C)cc(C(=O)C2CCCN(C(=O)CCc3scnc3C)C2)cc1C (stereo not drawn)	KB-V1 cytotox inconclusive, ELG1 repair inh 12µM, MCF10A rereplic inconclusive
Cc1ccc(Nc2nc(NCC3CCCO3)nc(N)c2[N+](=O)[O-])cc1 (stereo not drawn)	KB-V1 cytotox 20.6µM, ELG1 repair inh inconclusive
O=C(Nc1ncc([N+](=O)[O-])s1)c1ccc2c(c1)OCO2	KB-3-1 tox 23µM, KB-V1 cytotox inconclusive, ELG1 repair inh inconclusive
O=C(c1ccc([N+](=O)[O-])o1)N1CCN(c2nc3c(F)cc(F)cc3s2)CC1	KB-V1 cytotox inconclusive, SW480 rereplic inconclusive, ELG1 repair inh inconclusive, MCF10A rereplic inconclusive
O=C(O)c1ccc(N/N=C/c2ccc(-c3ccc(Cl)cc3Cl)o2)cc1	KB-3-1 tox 23µM, SW480 rereplic 23µM, ELG1 repair inh inconclusive, MCF10A rereplic inconclusive
CCCCNCCOCCOc1ccccc1-c1ccccc1	KB-V1 cytotox 18µM, SW480 rereplic inconclusive
COc1cccc(CN2CC(C(=O)NCc3ncc(C)[nH]3)CCC2=O)c1 (stereo not drawn)	none
COc1ccc(-n2nnnc2C(c2cccc(OC)c2OC)N2CCN(C/C=C/c3ccccc3)CC2)cc1 (stereo not drawn)	none (no result: SW480 rereplic, ELG1 repair inh, MCF10A rereplic)
CC(C)OC(=O)c1c(F)c(F)c(N2CCOCC2)c(F)c1F	MCF10A rereplic 3.26µM
CN(C)c1ccc(/C=C/c2cc(=O)[nH]c3ccccc23)cc1	none (no result: SW480 rereplic, ELG1 repair inh, MCF10A rereplic)
CCCN1CCC(NC(=O)CC2C(=O)NCCN2Cc2ccccc2C)CC1 (stereo not drawn)	KB-V1 cytotox inconclusive
O=C(NCCC1CCCCN1S(=O)(=O)c1cccs1)C(=O)Nc1ccc(F)cc1 (stereo not drawn)	KB-3-1 tox inconclusive, KB-V1 cytotox inconclusive, SW480 rereplic inconclusive, MCF10A rereplic inconclusive
